In PubChem BioAssay (NCI):
This is part of a sample that, as a whole, favours compounds with a hit. Of some 83,000 tested, about 20% had one in any assay.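 Percent growth is the endpoint: 0 to 100 indicates growth inhibition (40 means 60% inhibition), 0 means no net growth, and negative values indicate cell death.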 The source made the active and inactive calls. The calls were made as follows: active = growth percent below 10; inactive = the rest.

Experiments:
Assay in all cases: NCI-60 one-dose screen, 48 h (100 = growth as untreated, 0 = no growth, -100 = all killed)
Conditions in all cases: 10 µM unless noted
[1] = test system: SK-MEL-2 melanoma
[2] = test system: SN12C renal
[3] = test system: UO-31 renal
[4] = test system: TK-10 renal
[5] = test system: ACHN renal
[6] = test system: CAKI-1 renal
[7] = test system: A498 renal
[8] = test system: CCRF-CEM leukemia
[9] = test system: MOLT-4 leukemia
[10] = test system: SR leukemia
[11] = test system: RPMI-8226 leukemia
[12] = test system: OVCAR-8 ovarian
[13] = test system: OVCAR-5 ovarian
[14] = test system: OVCAR-4 ovarian
[15] = test system: SK-OV-3 ovarian
[16] = test system: IGROV1 ovarian
[17] = test system: OVCAR-3 ovarian
[18] = test system: HS 578T breast
[19] = test system: NCI/ADR-RES ovarian
[20] = test system: EKVX NSCLC

Measured: growth

C=C(C)C1CC(O)C2(C)CCCC3C2C1CC(C)C3(C)CC/C(C)=C/C(O)C1CCC(=O)c2c(OC)cc(OC)cc21 (configuration not stated)
active: [7] 9.01% | [11] 6.09%
inactive: [1] 65.8% | [2] 59.2% | [3] 47.6% | [4] 55.6% | [5] 41.1% | [6] 48.5% | [8] 25.7% | [9] 21.7% | [10] 26.6% | [12] 41.6% | [13] 86.9% | [14] 23.3% | [15] 51% | [16] 50.9% | [17] 32.7% | [18] 61.6% | [19] 45.9%

CC(=O)c1nc2ccccc2n1CC(=O)c1cccc(Cl)c1
active: [6] 5.79% | [8] 5.08% | [9] 4.87% | [10] -12.6% | [11] -11.8% | [17] -31.3%
inactive: [20] 17.1% | [2] 31.9% | [3] 28.3% | [4] 34.3% | [5] 51.3% | [7] 88.5% | [12] 10.1% | [14] 22.9% | [15] 17.5% | [18] 19% | [19] 13.9%

COc1cc(-c2nc3cc(Cl)c(Cl)cc3[nH]2)ccc1OCC(=O)N=Nc1c(O)[nH]c2ccccc12
active: [1] -80.7% | [2] -69.7% | [4] -12% | [6] -46.8% | [7] -45.9% | [8] -44.8% | [9] -50.7% | [10] -27.7% | [11] -45.2% | [12] -59% | [13] -75% | [14] -92.7% | [15] -28.2% | [16] -86.8% | [17] -98.1% | [18] -47.9%
inactive: [3] 93.5% | [5] 20% | [19] 85.3%

CCCOc1cc2ccccc2cc1C(=O)Nc1nc(NC)c2c(ccc3nccc32)[nH]1
active: [20] -78.4% | [2] -71.7% | [3] -88.8% | [4] -65.8% | [5] -90.7% | [6] -63.8% | [7] -92% | [8] -30.2% | [9] -56.1% | [10] -49.3% | [11] -46% | [12] -33.2% | [13] -61.4% | [14] -58.5% | [15] -86.9% | [16] -67.2% | [17] -76% | [18] -56.3% | [19] -17%

CCCCn1cnc2c(Sc3c([N+](=O)[O-])ncn3C)nc(N)nc21
inactive: [1] 112% | [2] 97.6% | [3] 69.1% | [4] 102% | [5] 99.8% | [8] 86.9% | [9] 49.5% | [10] 56.1% | [11] 52.3% | [12] 91.4% | [13] 97.6% | [14] 89.9% | [15] 101% | [16] 89.3% | [17] 103% | [18] 101% | [19] 109%

O=c1cc(/C(=C2/C=CC=N2)c2ccc[nH]2)c2cc(Cl)ccc2o1
inactive: [1] 62.4% | [20] 44.8% | [3] 41% | [5] 48% | [6] 55.7% | [7] 10.8% | [8] 28.3% | [10] 23.7% | [11] 51% | [13] 93.1% | [14] 77% | [15] 34.8% | [16] 31.5% | [18] 22.2%
active: [9] 7.2% | [12] -4.06% | [19] 5.06%

COc1cc(-c2ccc3c(c2)NC(=O)/C3=C\c2ccc[nH]2)ccc1O
inactive: [20] 35.6% | [2] 27.5% | [3] 14.5% | [4] 35.7% | [5] 11.6% | [6] 11.2% | [7] 64% | [8] 12.3% | [9] 10.3% | [12] 18.5% | [13] 48.2% | [14] 52.4% | [15] 30.7% | [16] 26.3% | [18] 53.9% | [19] 12.7%
active: [10] 8.9% | [11] 6.57% | [17] 9.59%

COc1cc(-c2nc3ccccc3[nH]2)ccc1OCc1nnc(-c2ccc(CC(C)C)cc2)o1
inactive: [1] 101% | [2] 89.9% | [3] 64.9% | [4] 115% | [5] 101% | [6] 96.3% | [7] 64% | [8] 84.9% | [9] 78.8% | [10] 80.2% | [11] 83% | [12] 92.2% | [13] 114% | [14] 90.9% | [15] 99.1% | [16] 92.3% | [17] 95.2% | [18] 87.4% | [19] 89.8%

Cc1cc(Nc2ccc(C)c(Cl)c2)n2nc(C(F)(F)F)nc2n1
active: [3] -43.2% | [4] -32.3% | [5] -2.48% | [6] -35.5% | [14] -62.7% | [15] -50.5%
inactive: [1] 60.8% | [2] 22.1% | [7] 91.9% | [8] 62% | [9] 74.1% | [10] 60.6% | [12] 30.8% | [13] 55.4% | [16] 15.1% | [17] 15.2% | [18] 28.7%

CN1CCN(c2ccc(Nc3c4ccccc4nc4ccccc34)cc2)CC1
inactive: [1] 106% | [2] 102% | [3] 97.5% | [4] 102% | [5] 102% | [6] 107% | [7] 112% | [8] 105% | [10] 103% | [11] 121% | [12] 100% | [13] 102% | [14] 103% | [15] 112% | [16] 111% | [17] 110% | [18] 117%

CC[C@]1(O)C[C@@H]2CN(CCc3c([nH]c4ccccc34)[C@@](C(=O)OC)(c3cc4c(cc3OC)N(C)[C@H]3[C@@](O)(C(N)=O)[C@H](O)[C@]5(CC)[C@@H]6C[C@@H]6CN6CC[C@]43[C@@H]65)C2)C1
active: [7] -7.44% | [17] 6.81% | [19] 9.52%
inactive: [20] 41.1% | [2] 27.6% | [3] 50% | [4] 53.5% | [5] 33% | [6] 32.8% | [8] 17.7% | [9] 17.1% | [10] 12.1% | [11] 13.8% | [12] 15.9% | [13] 52.2% | [14] 52% | [15] 14.8% | [16] 36.5% | [18] 30.2%

O=C(COc1ccc(-c2nc3cc(Cl)c(Cl)cc3[nH]2)cc1)N=Nc1c(O)[nH]c2ccccc12
active: [2] -27.1% | [7] -1.56% | [10] 9.9% | [11] 8.82% | [12] -24.2% | [14] -55.1% | [15] 4.99% | [17] -54.9% | [18] -36.3%
inactive: [1] 14.6% | [3] 99.7% | [4] 22.8% | [5] 25.6% | [6] 38.5% | [8] 16.1% | [9] 27% | [13] 53.6% | [16] 33.2% | [19] 85.1%

CCOc1cc2ncc(C#N)c(Nc3ccc(F)c(Cl)c3)c2cc1NC(=O)CC1CCSS1 (configuration not stated)
active: [20] -55% | [2] -55.9% | [3] -92.4% | [4] -74.2% | [5] -90.7% | [6] -73.4% | [7] -53.7% | [8] -20.2% | [9] -47% | [10] -27.8% | [11] -5.51% | [12] -41.7% | [13] -40.6% | [14] -69.4% | [15] -91.7% | [16] -45.9% | [17] -86.3% | [18] -17.4% | [19] -30.3%

CCC#CC[C@H](O)C/C=C1/C(=O)C=C[C@@H]1C/C=C\CCCC(=O)OC
inactive: [20] 23.7% | [7] 95.7% | [13] 32.4% | [14] 29.1% | [15] 35.5% | [16] 14% | [17] 12.5% | [18] 52.6% | [19] 14.4%
active: [1] -35.8% | [3] -65.4% | [4] 2.33% | [5] -82.8% | [6] -18.3% | [8] -8.8% | [10] -8.41% | [12] 7.14%

O=C(Cn1cccc(Nc2ccccc2)c1=O)Nc1ccccc1
inactive: [1] 121% | [2] 104% | [3] 91.6% | [4] 107% | [5] 103% | [6] 97.6% | [7] 65.6% | [8] 105% | [9] 110% | [10] 104% | [11] 100% | [12] 102% | [13] 90.1% | [14] 102% | [15] 104% | [16] 119% | [17] 115% | [18] 102%

O=C(CCCCC(=O)N/N=C\c1ccccc1O)N/N=C\c1ccccc1O
inactive: [1] 75.6% | [2] 47.4% | [3] 19.3% | [4] 40.5% | [5] 13.2% | [6] 14.7% | [8] 18.1% | [9] 14.6% | [10] 19.7% | [11] 50.2% | [12] 41.7% | [13] 59% | [14] 70.3% | [15] 40.3% | [16] 27.2% | [18] 71% | [19] 41.6%

O=c1oc2c(C(F)(F)F)cccc2cc1-c1csc(Nc2ccc(OCCF)cc2)n1
active: [7] -9.67% | [8] 5.28% | [10] 6.43% | [12] 4.22% | [17] -21.4%
inactive: [1] 18% | [20] 38% | [3] 40.3% | [5] 23.2% | [6] 12.2% | [9] 15.8% | [11] 15.9% | [13] 67.5% | [14] 40.4% | [15] 15.1% | [16] 21.4% | [18] 22.7% | [19] 17.5%
